Out of some 340,000 compounds screened, about 1,000 (0.29%) were called active. Shown is part of a subset that was picked to be rich in actives. A number with no mark means an inactive call.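 Rule for the calls: active = mean replicate activation score at least 90 and every replicate individually at or above 90; inconclusive = only one of the two criteria met; inactive = neither criterion met.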

The assay is described as follows: miR-122 Renilla sensor signal increase in Huh7, primary screen, miR-122 inhibitor project, cell-based, single point, plate reader (AID 602342).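 Note: higher luciferase means less miR-122 activity so hits act as miR-122 inhibitors.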 To be noted: Huh7 miR-122 Renilla luciferase sensor, 48 h, stronger effect = higher value, neutral wells = 0, positive control = 100; at 16.7 µM unless noted.
For `CS(=O)(=O)N1[C@H](C(=O)NCc2ccncc2)[C@@H](CO)[C@@H]2Cn3c(ccc(C4=CCCCC4)c3=O)[C@@H]21`, the activation (reporter increase) is 1.3%.

As to `O=C(C[C@@H]1C[C@@H]2c3cc(NC(=O)c4ccc5c(c4)OCO5)ccc3O[C@@H]2[C@@H](CO)O1)NCC1CC1`, the activation (reporter increase) is -4.14%.

Regarding `COc1ccc(S(=O)(=O)Nc2ccc(F)cc2)c(C)c1C`, the activation (reporter increase) is 231% [at 12.5 µM] (active). With `CC(=O)N1CC[C@@H]2[C@@H](CO)N(C)c3ccc(-c4ccc(C#N)cc4)cc3[C@@H]21`, the activation (reporter increase) is -2.99%.

Take `COc1ccc(S(=O)(=O)N(C)C[C@H]2OCCCC[C@@H](C)Oc3ccc(NC(=O)CCC(F)(F)F)cc3C(=O)N([C@@H](C)CO)C[C@H]2C)cc1`: the activation (reporter increase) was 16.9%.

Regarding `Cc1cc(C(=O)CCC(=O)NNC(=O)c2ccccc2O)c(C)s1`, the activation (reporter increase) is -0.772% [at 12.5 µM].

`Cc1ccc(S(=O)(=O)NC2CCCCCC2)cc1C(N)=O`: the activation (reporter increase) is 62.2% [at 12.5 µM]. The result for `C[C@H](CO)N1C[C@H](C)[C@H](CN(C)C(=O)NC2CCCCC2)OCCCC[C@H](C)Oc2ccc(NC(=O)Nc3ccc4c(c3)OCO4)cc2C1=O` reads -2.47%; that for `Cc1cc(S(=O)(=O)NC2CCCCC2)ccc1OCC(=O)NCc1cccnc1`, 72% [at 12.5 µM]. The result for `COc1cc(NS(=O)(=O)c2ccc3ccccc3c2)c2ncccc2c1` reads 152% [at 12.5 µM] (active).

As for `CC1CCCCC1NC(=O)COc1ccc(C#N)cc1` (configuration not stated), the activation (reporter increase) is -5.71% [at 12.5 µM].

Turning to `COc1cc(OC)c(C(=O)Nc2ccccc2-c2ccccc2)cc1OC`, the activation (reporter increase) was 9.15% [at 12.5 µM].

On to `CC(C)c1cc(C(=O)O)on1`, for which the activation (reporter increase) is 8.11% [at 12.5 µM]. The result for `COc1ccc(/C=C/C(=O)c2c(O)cc(OC)cc2OC)cc1` reads 2.04% [at 12.5 µM]; that for `Cn1cnc([N+](=O)[O-])c1Sc1ccccc1`, 217% [at 12.5 µM] (active); that for `C[C@@H]1CN([C@H](C)CO)C(=O)c2cccc(NS(=O)(=O)c3ccc(F)cc3)c2O[C@@H]1CN(C)S(=O)(=O)c1ccccc1`, -5.32%. As for `O=C(N[C@@H]1CC[C@H](CCn2cc(C3CC3)nn2)O[C@H]1CO)c1cccnc1`, the activation (reporter increase) is -7.57%.

For the compound `O=S(=O)(NC1CCCC1)c1ccc(-n2cnnn2)cc1`, the activation (reporter increase) is -2.1% [at 12.5 µM]. In the case of `Cn1cnc([N+](=O)[O-])c1Nc1ccccc1O`, the activation (reporter increase) is 2.42% [at 12.5 µM]. The result for `CSc1ccc(S(=O)(=O)NC2CCCCC2)cc1` reads 102% [at 12.5 µM] (active); that for `COc1ccc(-c2cc(NC(C)=O)c3ncc(-c4cc(OC)c(OC)c(OC)c4)n3c2)cn1`, 107% [at 12.5 µM] (active); that for `COc1ccc(CN(C)C[C@H]2Oc3c(NS(=O)(=O)c4ccccc4)cccc3C(=O)N([C@@H](C)CO)C[C@H]2C)cc1`, 4.79%. Then `O=C(NC1CCCC1)[C@@H]1[C@@H](CO)[C@@H]2Cn3c(ccc(-c4ccc(F)cc4)c3=O)[C@H]1N2Cc1cocn1`, with 1.2%; and `C[C@H]1CN([C@@H](C)CO)C(=O)c2cc(N(C)C)ccc2O[C@@H]1CN(C)S(=O)(=O)c1ccc(Cl)cc1`, with 47.5%. `Cc1c(C)c(C)c(S(=O)(=O)NCCc2ccccn2)c(C)c1C`: the activation (reporter increase) is 107% [at 12.5 µM] (active). With `CN1CCN(C(=O)C[C@H]2C[C@@H]3c4cc(NS(=O)(=O)c5ccc(F)cc5)ccc4O[C@@H]3[C@@H](CO)O2)CC1`, the activation (reporter increase) was -5.91%. Then `COc1ccc(OCCCC(=O)NCCc2ccccc2)cc1`, with 223% [at 12.5 µM] (active); and `COc1ccc(OC)c(/C=N/NC(=O)c2ccc[n+](CC(=O)c3ccccc3)c2)c1`, with -4.06% [at 12.5 µM]; and `C[C@@H]1CN([C@H](C)CO)C(=O)c2cc(C#CCN(C)C)cnc2O[C@H]1CN(C)C(=O)NC1CCCC1`, with 26%. As to `OC[C@@H]1[C@H](c2ccc(C#CC3CC3)cc2)[C@@H]2CN(CCC(F)(F)F)CCCCN12`, the activation (reporter increase) is 12.9%.

For `COCCNC(=O)C[C@@H]1CC[C@H]2[C@H](COc3ccc(NS(=O)(=O)c4ccc(Cl)cc4)cc3C(=O)N2C)O1`, the activation (reporter increase) was 12.5%. Turning to `C[C@@H]1CCCCO[C@H](CN(C)C(=O)NC2CCCCC2)[C@@H](C)CN([C@H](C)CO)C(=O)c2cc(NC(=O)CCC(F)(F)F)ccc2O1`, the activation (reporter increase) was 4.05%.

For `CCCNC(=O)N1C[C@@H](O)COC[C@@H]2O[C@@H](CC(=O)O)CC[C@H]21`, the activation (reporter increase) is 0.047%. As for `NC(=O)c1cc(S(=O)(=O)NCCCc2ccco2)cs1`, the activation (reporter increase) was 2.02% [at 12.5 µM].

Consider `O=C(C[C@@H]1CC[C@H]2[C@@H](COC[C@@H](O)CN2C(=O)c2ccc3c(c2)OCO3)O1)NC1Cc2ccccc2C1`, for which the activation (reporter increase) is 5.8%.

Regarding `COCC(=O)Nc1ccc2c(c1)[C@@H]1C[C@H](CC(=O)NCc3cc(F)ccc3F)O[C@@H](CO)[C@@H]1O2`, the activation (reporter increase) is 12.6%.

In the case of `O=C(C[C@@H]1CC[C@@H]2[C@H](COC[C@@H](O)CN2Cc2ccc(F)cc2)O1)NCc1ccncn1`, the activation (reporter increase) is 5.81%. Then `C[C@@H]1CN([C@@H](C)CO)C(=O)c2cc(NC(=O)Nc3cccc4ccccc34)ccc2O[C@H]1CN(C)Cc1ccc(Oc2ccccc2)cc1`, with -7.47%; and `COc1ccc(CN(C)C[C@H]2OCCCC[C@@H](C)Oc3ccc(NS(=O)(=O)c4ccccc4)cc3C(=O)N([C@@H](C)CO)C[C@@H]2C)cc1`, with -4.79%. Then `Cc1ccc(S(=O)(=O)Nc2ccc3ncccc3c2)cc1`, with 146% [at 12.5 µM] (active); and `O=C(CN1CCOCC1)Nc1ccc(NC(=O)CN2CCOCC2)c(Cl)c1`, with 4.91% [at 12.5 µM]; and `CCOc1ccc(C)cc1S(=O)(=O)NC1CCCCCC1`, with 67.9% [at 12.5 µM]. In the case of `CCN(CC)S(=O)(=O)c1cc(C(=O)Nc2ccccn2)ccc1C`, the activation (reporter increase) is -6.4% [at 12.5 µM].

Regarding `COc1ccccc1C(=O)Nc1ccccc1C(=O)Nc1ccccc1`, the activation (reporter increase) is 1.44% [at 12.5 µM].

On to `COc1ccc(CNS(=O)(=O)c2cc3c4c(c2)CCN4C(=O)CC3)cc1`, for which the activation (reporter increase) was 2.78% [at 12.5 µM]. As to `CCCNc1ncnc2sc(C)c(C)c12`, the activation (reporter increase) was 122% [at 12.5 µM] (active).

Consider `C[C@@H]1CN([C@@H](C)CO)C(=O)c2cc(NC(=O)Cc3ccccc3)ccc2O[C@@H](C)CCCCO[C@H]1CN(C)C(=O)Cc1ccccc1`, for which the activation (reporter increase) was 0.724%. The result for `O=C(NN=Cc1ccccc1)c1ccccc1` reads -2.03% [at 12.5 µM]; that for `O=S(=O)(NC1CC1)c1ccc(Cl)cc1`, -7.11% [at 12.5 µM]; that for `O=C(NNC(=O)c1ccccc1O)c1ccccc1O`, 530% [at 12.5 µM] (active). The result for `Cc1noc(C)c1NC(=O)Nc1ccc2c(c1)CC(=O)N([C@@H](C)CO)C[C@@H](C)[C@H](CN(C)Cc1ccc(Oc3ccccc3)cc1)O2` reads -3.38%; that for `COc1ccc(S(=O)(=O)Nc2cccc3c2O[C@H](CN(C)Cc2ccc4c(c2)OCO4)[C@H](C)CN([C@@H](C)CO)C3=O)cc1`, 2.28%; that for `CCOC(=O)c1c(S(=O)(=O)NCC(=O)Nc2ccc(C)cc2)c(C)n(C)c1C`, 3.19% [at 12.5 µM]. Regarding `CC(C)NC(=O)Nc1ccc2c(c1)C(=O)N([C@H](C)CO)C[C@H](C)[C@@H](CN(C)S(=O)(=O)c1ccc(F)cc1)OCCCC[C@H](C)O2`, the activation (reporter increase) is -3.83%.

With `Cc1noc(C)c1NC(=O)N(C)C[C@H]1OCc2cn(nn2)CCCC(=O)N([C@@H](C)CO)C[C@H]1C`, the activation (reporter increase) was 0.754%. For the compound `C[C@H](CO)N1C[C@H](C)[C@@H](CN(C)C(=O)C2CC2)Oc2ncc(-c3cccc(F)c3)cc2C1=O`, the activation (reporter increase) was -1.71%. `C[C@@H]1CCCCO[C@H](CN(C)C(=O)c2ccccc2)[C@H](C)CN([C@H](C)CO)C(=O)c2cc(N(C)C)ccc2O1`: the activation (reporter increase) is -6.07%.

In the case of `C[C@@H]1CCCCO[C@@H](CN(C)S(=O)(=O)c2cn(C)cn2)[C@@H](C)CN([C@@H](C)CO)C(=O)c2cc(NC(=O)Nc3ccc(C(F)(F)F)cc3)ccc2O1`, the activation (reporter increase) is -9.96%. Then `Cc1ccc(S(=O)(=O)Nc2ccc3c(c2)C(=O)N([C@H](C)CO)C[C@H](C)[C@H](CN(C)S(=O)(=O)c2ccc(F)cc2)O3)cc1`, with -7.86%; and `C[C@@H]1CN([C@H](C)CO)C(=O)c2cccc(NC(=O)c3cnccn3)c2O[C@@H]1CN(C)Cc1ccncc1`, with -3.39%. Then `COc1ccc(NC(=O)Nc2ccc3c(c2)C(=O)N([C@H](C)CO)C[C@H](C)[C@H](CN(C)S(=O)(=O)c2ccc(OC)cc2)O3)cc1`, with -11.1%; and `CN(C[C@@H]1[C@H](c2ccccc2)[C@@H](CO)N1Cc1ccccn1)S(C)(=O)=O`, with 0%; and `CCCC(=O)Nc1ccc2c(c1)C(=O)N(C)[C@H]1CC[C@@H](CC(=O)NCc3cccc(F)c3)O[C@H]1CO2`, with 120% (active). The result for `C[C@H](CO)N1C[C@H](C)[C@H](CN(C)C(=O)Nc2cccc3ccccc23)OCCCC[C@H](C)Oc2ccc(NC(=O)Nc3ccc4c(c3)OCO4)cc2C1=O` reads 6.96%; that for `C[C@@H]1CCCCO[C@H](CN(C)Cc2ccccc2)[C@H](C)CN([C@H](C)CO)C(=O)c2cc(NS(=O)(=O)c3ccc(Cl)cc3)ccc2O1`, -12.3%.

In the case of `COCC(=O)Nc1ccc2c(c1)C(=O)N(C)[C@@H]1CC[C@@H](CC(=O)NCc3cccc(F)c3)O[C@@H]1CO2`, the activation (reporter increase) is 41.7%. As to `COc1ccc(S(=O)(=O)Nc2ccc3c(c2)C(=O)N([C@@H](C)CO)C[C@H](C)[C@@H](CN(C)C(=O)NC(C)C)OCCCC[C@H](C)O3)cc1`, the activation (reporter increase) was 15.2%.
